Measured values reported in article PMC7819943, “Rice protein-binding microarrays: a tool to detect cis-acting elements near promoter regions in rice”.
Whole data set: some 68,000 sequences, median “fluorescence intensity (a.u.)” near 9,100, cut for the highest 2% near 16,000. The sample as a whole holds a higher share of the highest values than the screen did.

Biological target: OsWRKY34 (Oryza sativa, UniProt Q0JBA9 1-250)
Test: protein-binding microarray (RPBM); PBS, 2% BSA, 51.3 ng/ul salmon testes DNA, 50 uM zinc acetate, 200 nM TF, 25 C, 1 h; high values mean tight binding
Conditions: protein: recombinant; tags: N-terminal polyhistidine and DsRed monomer fusion (pET32a); label: CyDye5-dUTP incorporated in the synthesized complementary strand; 3' TTTTT single-stranded linker to array surface; dsDNA, one strand shown
Summary of the method: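 Transcription factors were each fused at the N-terminus to a polyhistidine tag plus DsRed and expressed in E. coli BL21-CodonPlus before Ni–NTA purification. Binding to a double-stranded custom Agilent array was carried out with 200 nM protein at 25 °C for 1 h in PBS, 2% BSA, salmon testes DNA and 50 µM zinc acetate. The binding signal is per-feature fluorescence intensity, in arbitrary units, on an Axon 4000B scanner.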

Sequence of OsWRKY34 (Q0JBA9 entry or part of it): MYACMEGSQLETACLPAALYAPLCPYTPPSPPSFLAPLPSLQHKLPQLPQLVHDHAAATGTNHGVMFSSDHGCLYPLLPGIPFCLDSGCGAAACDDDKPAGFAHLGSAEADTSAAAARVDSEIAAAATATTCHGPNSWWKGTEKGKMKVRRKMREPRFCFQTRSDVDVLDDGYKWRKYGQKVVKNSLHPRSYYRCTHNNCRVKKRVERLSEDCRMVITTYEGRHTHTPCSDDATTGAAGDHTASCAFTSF

Sequence	binding signal
AGCTCGTGTGGTGTATGTTGTTGTGTGCTGCTAGCTAGCTCGGAGTCACCTAGTGCAG	10200 fluorescence intensity (a.u.)
GTCCTTAAATATTTGACGTCGTTGACTTTTTTTAAAATATCGGAGTCACCTAGTGCAG	20900 fluorescence intensity (a.u.)
GGGGATTTTTTTTTCGGATCCAGAACGATCAGAGAGGGAGCGGAGTCACCTAGTGCAG	9300 fluorescence intensity (a.u.)
TATTGTATTGGGTTGGGCCTTTGTGGTTGTCTAATGAAGTCGGAGTCACCTAGTGCAG	22300 fluorescence intensity (a.u.)
CTTTGTGCTGGACCGACGACGTCGTTCGCTCTTTTATCCTCGGAGTCACCTAGTGCAG	9040 fluorescence intensity (a.u.)
TACACCCTTGGGCCCACCTGTCAACCTCTCACCCTATATTCGGAGTCACCTAGTGCAG	11900 fluorescence intensity (a.u.)
TATATATATATATATATATGTGTGTGTGTGTGTGTATGGTCGGAGTCACCTAGTGCAG	9770 fluorescence intensity (a.u.)
CGTGGAGAGGATTTGAGTGCCTTTTTTGGAGTTTGAGGGGCGGAGTCACCTAGTGCAG	9570 fluorescence intensity (a.u.)
GTAGCAATGGGCGGCGGGGAGCGGGGCTGAGCGGCAGCCGCGGAGTCACCTAGTGCAG	8150 fluorescence intensity (a.u.)
GTCCTTTACACTGATCCTGCACATCGCTCACTGTTTTCTTCGGAGTCACCTAGTGCAG	16800 fluorescence intensity (a.u.)
ACGACGAGGAGGCGGTGGTGGTCGTGCGCGGGGAGGAGTCCGGAGTCACCTAGTGCAG	9310 fluorescence intensity (a.u.)
CTCCTCTCGCCGCCGCCGCCACCGCCACCGCCGCCGCTCCCGGAGTCACCTAGTGCAG	10100 fluorescence intensity (a.u.)
TTTTGAAATCCGCGCCTACTTTTTTCTTGTCTCTTCTGTGCGGAGTCACCTAGTGCAG	8400 fluorescence intensity (a.u.)
GATATACACACTTAGCTCTCCTACTGTGAGAATTCTCTTCCGGAGTCACCTAGTGCAG	9480 fluorescence intensity (a.u.)
GATACCGTTGACTTTTTAGCACATATTTGACCGTTCGTCTCGGAGTCACCTAGTGCAG	39400 fluorescence intensity (a.u.)
GGCCTTGTTCGGTTGGTCCGGGAATGACTGGGGTTGGGCTCGGAGTCACCTAGTGCAG	9210 fluorescence intensity (a.u.)
GGGGAGGTGGAGATGAGATGAGGCGGCGGGGTGGCGGTGGCGGAGTCACCTAGTGCAG	13700 fluorescence intensity (a.u.)
CGGAGGGAGGCGGAGGCGGTGGTGGTGGTGGTGGTGCCGGCGGAGTCACCTAGTGCAG	12500 fluorescence intensity (a.u.)
TTGCTCACCAGAGCTACTACTACCGGTCTGTCACGCTCACCGGAGTCACCTAGTGCAG	9180 fluorescence intensity (a.u.)
GCGATGTCGGTGTGTGGGTGGTGGTATATTTTTCCTTTTTCGGAGTCACCTAGTGCAG	18000 fluorescence intensity (a.u.)
TCTTTATTTACCTTTTTTTGAGTCGGACTTCTTTTTCTTTCGGAGTCACCTAGTGCAG	8240 fluorescence intensity (a.u.)

Sequence	binding signal
ACCCATCCATCGCCAGCCATGCACACCCTCGCTCTGACGACGGAGTCACCTAGTGCAG	8640 fluorescence intensity (a.u.)
CTTCTACTGCGTCGACTTGGAATTTTGCCGAATCTTTTTTCGGAGTCACCTAGTGCAG	10400 fluorescence intensity (a.u.)
CTGGACGCGGTCCTGCACGACACATGCATCATCTCCTCAACGGAGTCACCTAGTGCAG	8570 fluorescence intensity (a.u.)
GAGCATCACAAGTCGCGACCTCACAGGGAGGGGCGGCGGCCGGAGTCACCTAGTGCAG	9060 fluorescence intensity (a.u.)
GGGTTGGTGGGCCTGATGGGCTTGGTTTTAGGGTTTCGTGCGGAGTCACCTAGTGCAG	9510 fluorescence intensity (a.u.)
CAAACGTACTCCTACTCTCCAAGCAGCCTATATAAACCACCGGAGTCACCTAGTGCAG	8590 fluorescence intensity (a.u.)
ATTGTTTGTCCCGTCCCTACATCACGCCAAAAGTCACAACCGGAGTCACCTAGTGCAG	11800 fluorescence intensity (a.u.)
GATGTGCCAATGGTTTCTTTCTCTTTCTTTCTCTTTAAAACGGAGTCACCTAGTGCAG	8910 fluorescence intensity (a.u.)
GCATCGTGGGGTGTGGGTGGCGGTTTTGGAGGGGAGAGGTCGGAGTCACCTAGTGCAG	23200 fluorescence intensity (a.u.)
GTGATCCGGTGCCCTCTGACCCGCAACTTCCTTTTGGCACCGGAGTCACCTAGTGCAG	8460 fluorescence intensity (a.u.)
GGGCTTATTTTTTTTTTTTAACTTTGTTATGCTCTAGAAACGGAGTCACCTAGTGCAG	20100 fluorescence intensity (a.u.)
AAATTTTTATATGCTGTGTATTTTCTATTTTTTTTATTTTCGGAGTCACCTAGTGCAG	11100 fluorescence intensity (a.u.)
TGGTTTGGTTTGCTTCTTCTCTGCTTCAACGGTTGGTCGACGGAGTCACCTAGTGCAG	16900 fluorescence intensity (a.u.)
GCGGAATGGGCGGCGGTGGAGGTGGCGGGTTTGGAGGCGGCGGAGTCACCTAGTGCAG	16700 fluorescence intensity (a.u.)
TTATAACATCTCTAGCTTCCTTTTCTAACCGTTTAACTTTCGGAGTCACCTAGTGCAG	8410 fluorescence intensity (a.u.)
CGTGTTGGGGTTCTCTTCCTGCTGCTTTGGCCACCTGGGACGGAGTCACCTAGTGCAG	12500 fluorescence intensity (a.u.)
GGTTTGGGTTCCTCTCTCGTCTCGTCTGTTTTGTTTTCCCCGGAGTCACCTAGTGCAG	21900 fluorescence intensity (a.u.)
TTGACACCGTTGACTTTTTAGTACATGTTTGACCGTTCGTCGGAGTCACCTAGTGCAG	41400 fluorescence intensity (a.u.)
TAGAGGGATGGGCTATTAAGTGTTTTATTTGGTTGGGAGACGGAGTCACCTAGTGCAG	15200 fluorescence intensity (a.u.)
CCGCTACAACACTCAACACCATACCACATGTCATCTCCGTCGGAGTCACCTAGTGCAG	8060 fluorescence intensity (a.u.)
TTTCCCACGTTTTGTCATTTTTTCAGCTATATATTAATTTCGGAGTCACCTAGTGCAG	12000 fluorescence intensity (a.u.)

Sequence	binding signal
ATGTTTGACGCTGTTGACTTTTTTAAACATATTTGACTCTCGGAGTCACCTAGTGCAG	21500 fluorescence intensity (a.u.)
AAGGTTGGCATGACAATTCTCACTACTTGGACTAACAGTTCGGAGTCACCTAGTGCAG	8310 fluorescence intensity (a.u.)
GACTACTGAATGTGCTATTCTTGGCCTTTTCTATAGATAACGGAGTCACCTAGTGCAG	9960 fluorescence intensity (a.u.)
GGGGCGCCGGGAAGGAGGGCGCTGTGTGGGAGGGAGGGAGCGGAGTCACCTAGTGCAG	17100 fluorescence intensity (a.u.)
GGTTGGGTGGAGGGTATTACAGTCTTTTTGCTTTTGTATTCGGAGTCACCTAGTGCAG	36600 fluorescence intensity (a.u.)
CGGTAGTGCGTTAGGTCTTCTCCAAGTCTCTTGGCTTTTACGGAGTCACCTAGTGCAG	11100 fluorescence intensity (a.u.)
AATTTCGTTTTTAATACGCCCAGTGAAATTTGCTGTCTAGCGGAGTCACCTAGTGCAG	17500 fluorescence intensity (a.u.)
TTGTTGGCTCAATATAGTTATCCTCCTTTGACCCAGTTAACGGAGTCACCTAGTGCAG	9120 fluorescence intensity (a.u.)
AATCCATAATTAGTAAATATTTACTGTAGCACCATATTGTCGGAGTCACCTAGTGCAG	9810 fluorescence intensity (a.u.)
TTGACTTTGTTTAAAGTCAAACTGCTTCAAGTTTGACTAACGGAGTCACCTAGTGCAG	9550 fluorescence intensity (a.u.)
CTGGCGAGCAGAGCAGGGGAGGGGAGGGGAGGGGATCGGGCGGAGTCACCTAGTGCAG	14200 fluorescence intensity (a.u.)
CGGTGTTGGGATCGGGTTTGGAGGTGGTAAGGGTGGTGGTCGGAGTCACCTAGTGCAG	10600 fluorescence intensity (a.u.)
ATTGGTCGTCTTGCTGAGCTCTCGTACTTGGATCTCTCTACGGAGTCACCTAGTGCAG	11100 fluorescence intensity (a.u.)
CGATTTTTATTTTTCGCCGGATGGGGTTGACTTTTTTTTACGGAGTCACCTAGTGCAG	20900 fluorescence intensity (a.u.)
ACTATTACTTCTATTTTCTAGTATTTTTTTTTGTTTCTCTCGGAGTCACCTAGTGCAG	13500 fluorescence intensity (a.u.)
TCTGAGTGGTTCTCTGGGCGTTGTTGGTGCGTTCTTGATCCGGAGTCACCTAGTGCAG	8900 fluorescence intensity (a.u.)
TCCCGATATCATATTATAACCCTTCTAGAAATCTAATGTTCGGAGTCACCTAGTGCAG	8160 fluorescence intensity (a.u.)
GCAGTTTAACTTTGACCAAAGTCAAAATATTTTATAATTTCGGAGTCACCTAGTGCAG	8930 fluorescence intensity (a.u.)
GACACACGATTTCTTAAGGCTCATACTTTATGCTTGTCTACGGAGTCACCTAGTGCAG	11300 fluorescence intensity (a.u.)
TTGCAGTATCCCGGTTGCCCACCTTTCATGGTCCATCACCCGGAGTCACCTAGTGCAG	8490 fluorescence intensity (a.u.)
GAAAAGCCACTAATCTCCAACCTCGTCTACACTTCTCCAACGGAGTCACCTAGTGCAG	8970 fluorescence intensity (a.u.)

Sequence	binding signal
GAGGGATGTCTTATATCTAGTTTTGTGGTTGGAGGATGATCGGAGTCACCTAGTGCAG	8770 fluorescence intensity (a.u.)
GGCCGGGGAGGGAGGGGCGCCGTCGTCCTGCTGCATCCTGCGGAGTCACCTAGTGCAG	20700 fluorescence intensity (a.u.)
ATGGGTGGAGGAGTGGGAGGGGATTAAATATCGGCGGAGGCGGAGTCACCTAGTGCAG	9240 fluorescence intensity (a.u.)
GTACTGGCTTGGCTGGGTCGGGCTCGGGCTGGGCCATGAACGGAGTCACCTAGTGCAG	8340 fluorescence intensity (a.u.)
CTTTTGTGCTCATCTGAACTTCTGAAGTATCATAAAGAAGCGGAGTCACCTAGTGCAG	31400 fluorescence intensity (a.u.)
ATATATATATATATATATATATATATATATATGCAGCATGCGGAGTCACCTAGTGCAG	13100 fluorescence intensity (a.u.)
ACCCGTCTCTCTTTCTTTCTTTCTCTCTCTCCTGTGTTTTCGGAGTCACCTAGTGCAG	8600 fluorescence intensity (a.u.)
GCCTCGCCTCGCCGCCGGCGGCCACCGTCTCCGCCGCCTCCGGAGTCACCTAGTGCAG	8800 fluorescence intensity (a.u.)
ACGTGGAGTCACGTGACTGGGCCGTGCCACTTTTTTTTATCGGAGTCACCTAGTGCAG	9360 fluorescence intensity (a.u.)
GGTTGGCTTCTTCTCGGTTTGTTCGTTCCTTGTGGTCGAGCGGAGTCACCTAGTGCAG	8240 fluorescence intensity (a.u.)
ATCCATGGGCCTCGTTGGTTATAGCCTGTGTGCATCAACACGGAGTCACCTAGTGCAG	8230 fluorescence intensity (a.u.)
GGTTTCCTCATATGCCCTTGAAAATTTGCTATTCCTCTGTCGGAGTCACCTAGTGCAG	22700 fluorescence intensity (a.u.)
CCTTTTTGTTGGTCTCTGTTCTTGGGTTGGGTTTTCAGTCCGGAGTCACCTAGTGCAG	20800 fluorescence intensity (a.u.)
ACTTTTCGCTTTTTATATTTGCATAATTTTTTTCAATAAGCGGAGTCACCTAGTGCAG	8150 fluorescence intensity (a.u.)
GACTCGGCGGCCTCTGCTCCTCCGCTCGTTCCTCTCCCGACGGAGTCACCTAGTGCAG	11100 fluorescence intensity (a.u.)
GTTTATTGTATTTGGAGTAAGTGATTGTAACTTTTTTTTACGGAGTCACCTAGTGCAG	9200 fluorescence intensity (a.u.)
CGTCGTGGCGGGTTCATCGGGAGGGGATTATTGATTTAGTCGGAGTCACCTAGTGCAG	21100 fluorescence intensity (a.u.)
ATCCCGGCCTGCTCTTGCGCTTTGACTTTTTGTAGAGTTTCGGAGTCACCTAGTGCAG	18200 fluorescence intensity (a.u.)
CCGCGATCTGTTTCGTCCAGCTTAATTTGTTGCTGTTCTGCGGAGTCACCTAGTGCAG	11300 fluorescence intensity (a.u.)
ATGATGCCGTTGACTTTTTGAACAACGTTTGACTATTCGTCGGAGTCACCTAGTGCAG	32600 fluorescence intensity (a.u.)
ATTATCCTCTTGTTTTTCAACTGGAATGAACCACCAACAACGGAGTCACCTAGTGCAG	9790 fluorescence intensity (a.u.)
